Test results published in PubChem BioAssay AID1159580 (chemical genetic matrix, 2015).
In all, about 5,500 compounds went through this assay and about 2,000 (36%) were called active. Not shown: some 18% with an inconclusive outcome. Cut-off read from the data, not from the text of the source: active = normalized growth mostly below about 0.91 (no sharp cut-off); inconclusive = no clear call, values can overlap the other calls; inactive = mostly above about 0.92. The list shows a part of the results.

Experiment: chemical genetic growth profiling, strain panel (AID 1159580);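 note: tested at 20 µM; growth read once vehicle control cultures reached saturation at 30 °C; 1 = growth at the plate median or of vehicle wells; lower values mean less growth of the strain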
Conditions: S. cerevisiae deletion strains, growth OD
[1] = locus YAR019C, strain CDC15, hits give low values
[2] = locus YBL105C, strain PKC1, hits give low values
[3] = locus YBR135W, strain CKS1, hits give low values
[4] = locus YBR136W, strain MEC1, hits give low values
[5] = locus YBR160W, strain CDC28, hits give low values
[6] = locus YDL017W, strain CDC7, hits give low values
[7] = locus YDL028C, strain MPS1, hits give low values
[8] = locus YDL101C, strain DUN1, hits give low values
[9] = locus YDL108W, strain KIN28, hits give low values
[10] = locus YDL132W, strain cdc53, hits give low values
[11] = locus YDL214C, strain PRR2, hits give low values
[12] = locus YDR052C, strain DBF4, hits give low values
[13] = locus YDR054C, strain cdc34, hits give low values
[14] = locus YDR226W, strain ADK1, hits give low values
[15] = locus YDR477W, strain SNF1, hits give low values
[16] = locus YER123W, strain YCK3, hits give low values
[17] = locus YER133W, strain GLC7, hits give low values
[18] = locus YFL009W, strain cdc4, hits give low values
[19] = locus YFL029C, strain CAK1, hits give low values
[20] = locus YFR003C, strain YPI1, hits give low values
[21] = locus YFR019W, strain FAB1, hits give low values
[22] = locus YFR028C, strain CDC14, hits give low values
[23] = locus YGR040W, strain KSS1, hits give low values
[24] = locus YGR052W, strain FMP48, hits give low values
[25] = locus YGR092W, strain DBF2, hits give low values
[26] = locus YHR030C, strain SLT2, hits give low values
[27] = locus YHR079C, strain IRE1, hits give low values
[28] = locus YHR082C, strain KSP1, hits give low values
[29] = locus YHR205W, strain SCH9, hits give low values
[30] = locus YIL147C, strain SLN1, hits give low values
[31] = locus YJL095W, strain BCK1, hits give low values
[32] = locus YJL128C, strain PBS2, hits give low values
[33] = locus YJL157C, strain FAR1, hits give low values
[34] = locus YJR016C, strain ILV3, hits give low values
[35] = locus YJR066W, strain TOR1 (second series), hits give low values
[36] = locus YJR066W, strain TOR1, hits give low values
[37] = locus YKL048C, strain ELM1, hits give low values
[38] = locus YKL067W, strain YNK1, hits give low values
[39] = locus YKL101W, strain HSL1, hits give low values
[40] = locus YKL193C, strain SDS22, hits give low values
[41] = locus YKL203C, strain TOR2, hits give low values
[42] = locus YLR113W, strain HOG1, hits give low values
[43] = locus YLR133W, strain CKI1, hits give low values
[44] = locus YLR403W, strain SFP1, hits give low values
[45] = locus YML070W, strain DAK1, hits give low values
[46] = locus YMR001C, strain CDC5, hits give low values
[47] = locus YMR205C, strain PFK2 (second series), hits give low values
[48] = locus YMR277W, strain FCP1, hits give low values
[49] = locus YNL006W, strain LST8, hits give low values
[50] = locus YNL020C, strain ARK1, hits give low values
[51] = locus YNL161W, strain CBK1, hits give low values
[52] = locus YNL183C, strain NPR1, hits give low values
[53] = locus YNL207W, strain RIO2, hits give low values
[54] = locus YNL222W, strain SSU72, hits give low values
[55] = locus YNL307C, strain MCK1 (second series), hits give low values
[56] = locus YOL078W, strain AVO1, hits give low values
[57] = locus YOL136C, strain PFK27, hits give low values
[58] = locus YOR061W, strain CKA2, hits give low values
[59] = locus YOR119C, strain RIO1, hits give low values
[60] = locus YOR231W, strain MKK1, hits give low values
[61] = locus YOR329C, strain SCD5, hits give low values
[62] = locus YPL031C, strain PHO85, hits give low values
[63] = locus YPL153C, strain RAD53, hits give low values
[64] = locus YPL204W, strain HRR25, hits give low values
[65] = locus YPL209C, strain IPL1, hits give low values
[66] = locus YPL256C, strain CLN2, hits give low values
[67] = locus YPR025C, strain CCL1, hits give low values
[68] = locus YPR106W, strain ISR1, hits give low values
[69] = locus YPR111W, strain DBF20, hits give low values
[70] = strain NNK1, hits give low values
[71] = strain TSCII, hits give low values

Measured: normalized growth

Nc1ccccc1C(=O)N/N=C\c1cc(Cl)cc(Cl)c1O
active: [16] 0.435 | [24] 0.325 | [25] 0.13 | [26] 0.657 | [27] 0.485 | [29] 0.564 | [31] 0.425 | [33] 0.685 | [35] 0.404 | [37] 0.579 | [38] 0.649 | [39] 0.301 | [41] 0.65 | [42] 0.434 | [43] 0.586 | [45] 0.494 | [47] 0.527 | [50] 0.516 | [52] 0.43 | [55] 0.27 | [57] 0.588 | [58] 0.491 | [59] 0.696 | [60] 0.393 | [63] 0.583 | [64] 0.655 | [66] 0.456
inactive: [1] 0.968 | [2] 0.958 | [3] 0.97 | [4] 0.962 | [5] 0.968 | [6] 0.963 | [7] 0.964 | [8] 0.97 | [9] 0.965 | [10] 0.954 | [11] 0.758 | [12] 0.959 | [13] 0.955 | [14] 0.957 | [15] 0.694 | [17] 0.76 | [18] 0.949 | [19] 0.966 | [20] 0.962 | [21] 0.838 | [22] 0.948 | [23] 0.777 | [28] 0.682 | [30] 0.963 | [32] 0.972 | [34] 0.976 | [36] 0.546 | [40] 0.967 | [44] 0.669 | [46] 0.956 | [48] 0.958 | [49] 0.967 | [51] 0.967 | [53] 0.948 | [54] 0.967 | [56] 0.969 | [61] 0.97 | [62] 0.688 | [65] 0.969 | [67] 0.967 | [68] 0.96 | [69] 0.946 | [70] 0.939 | [71] 0.962

O=C(N/N=C\c1cc(Cl)cc(Cl)c1O)c1ccccc1Oc1ccccc1
active: [42] 0.722 | [66] 0.818
inactive: [1] 0.965 | [2] 0.967 | [3] 0.981 | [4] 0.964 | [5] 0.974 | [6] 0.975 | [7] 0.963 | [8] 0.981 | [9] 0.958 | [10] 0.955 | [11] 0.933 | [12] 0.97 | [13] 0.96 | [14] 0.966 | [15] 0.945 | [16] 0.882 | [17] 0.949 | [18] 0.958 | [19] 0.953 | [20] 0.961 | [21] 0.946 | [22] 0.962 | [23] 0.934 | [24] 0.929 | [25] 0.885 | [26] 0.855 | [27] 0.917 | [28] 0.916 | [29] 0.844 | [30] 0.967 | [31] 0.871 | [32] 0.921 | [33] 0.939 | [34] 0.974 | [35] 0.939 | [36] 0.933 | [37] 0.895 | [38] 0.901 | [39] 0.89 | [40] 0.965 | [41] 0.969 | [43] 0.926 | [44] 0.925 | [45] 0.891 | [46] 0.961 | [47] 0.913 | [48] 0.971 | [49] 0.982 | [50] 0.906 | [51] 0.971 | [52] 0.88 | [53] 0.945 | [54] 0.971 | [55] 0.906 | [56] 0.975 | [57] 0.913 | [58] 0.905 | [59] 0.922 | [60] 0.91 | [61] 0.976 | [62] 0.938 | [63] 0.924 | [64] 0.919 | [65] 0.982 | [67] 0.966 | [68] 0.968 | [69] 0.952 | [70] 0.959 | [71] 0.967

CC(C)(C)c1ccc(C(=O)N/N=C\c2cc(Cl)cc(Cl)c2O)cc1
active: locus YAL013W, strain DEP1, hits give low values 0.909 | locus YBR229C, strain ROT2, hits give low values 0.832 | locus YCL061C, strain MRC1, hits give low values 0.818 | [8] 0.852 | locus YEL061C, strain CIN8, hits give low values 0.624 | locus YGR078C, strain PAC10, hits give low values 0.847 | [26] 0.452 | locus YHR087W, strain rtc3, hits give low values 0.872 | locus YJR043C, strain POL32, hits give low values 0.876 | locus YKL190W, strain CNB1, hits give low values 0.316 | locus YLR039C, strain RIC1, hits give low values 0.165 | locus YLR085C, strain ARP6, hits give low values 0.285 | locus YLR262C, strain YPT6, hits give low values 0.182 | locus YML094W, strain GIM5, hits give low values 0.645 | locus YMR219W, strain ESC1, hits give low values 0.83 | locus YNL128W, strain TEP1, hits give low values 0.377 | locus YNL153C, strain GIM3, hits give low values 0.826 | locus YNL298W, strain CLA4 (second series), hits give low values 0.642 | locus YNR030W, strain Alg12, hits give low values 0.617 | locus YPL241C, strain CIN2, hits give low values 0.428
inactive: locus YDR150W, strain NUM1, hits give low values 1.19 | locus YJR075W, strain HOC1, hits give low values 0.996 | locus YLR058C, strain SHM2 (second series), hits give low values 0.97 | locus YMR263W, strain SAP30, hits give low values 0.893 | locus YNL322C, strain KRE1, hits give low values 0.998 | locus YPL055C, strain LGE1, hits give low values 0.858 | locus YPR135W, strain CTF4, hits give low values 0.69
